The values below come from ChEMBL document CHEMBL4513216, “Probing the Open Global Health Chemical Diversity Library for Multistage-Active Starting Points for Next-Generation Antimalarials” (ACS Infect Dis, 2020).

The campaign covered roughly 69,000 compounds. About 8,600 (12%) showed an effect of 50% or more. For the sample, strong results were picked, then their nearest neighbours and some compounds at random.

The test system of the experiment is Plasmodium berghei. Kind of experiment: Screen against P. berghei liver stage (PbLuc), transformed with Luciferase, at 10uM. It counts as functional, HepG2. The conditions noted are these: tested at 10 uM.
On to `COC(=O)C(c1cc(F)ccc1F)N(C)C(=O)c1cnccn1` (stereo not given), for which the INHIBITION is 48.4%.
With `COc1cccc(C(=O)NS(=O)(=O)c2cncc(Br)c2)c1OC` the figure was 15.1%; with `CCc1cc(C(=O)N2CCC(O)(Cn3ccc4ccncc43)CC2)no1`, -0.902%; with `Cc1cnn(CC2CCN(CC(O)c3ccccc3Cl)CC2)c1` (stereo not given), 57.2%.
For `CSCC(=O)N1CCc2c(cnc(C)c2-c2noc(-c3cc[nH]n3)n2)C1` the value was 12.1%.
Regarding `Cc1ccccc1C(Nc1ncnc2c1CCNC2)c1ccccc1` (stereo not given), the INHIBITION was 36.8%.
With `CSCCC(=O)N1C[C@H](Nc2ccnc(C)n2)[C@@H](C(C)C)C1` the figure was -15.5%; with `O=S1(=O)NC(C2CCN(Cc3ccncc3)CC2)Nc2ccccc21` (stereo not given), 1.5%; with `Cc1cc(C)n(-c2nc(C(=O)NCCN3CCC(C)CC3)cs2)n1`, 61%.
For `CCC[C@H]1CN(S(=O)(=O)N(C)Cc2ccccc2)C[C@@H]1N`, the INHIBITION was 77.5%.
With `COCCn1c2c(ccc1=O)CC(NC(=O)c1cscn1)CC2` (stereo not given) the figure was 70.2%.
`CCCn1ncc(CN(Cc2ccsc2)Cc2ccco2)c1C`: the INHIBITION amounted to 13%.
With `O=C(c1ccccn1)N1CCn2cnc(COCC3CC3)c2C1` the figure was 19.7%.
As for `COCCN1CCC(Nc2c(F)cc(C#N)cc2F)CC1`, the INHIBITION is -3.58%.
In the case of `Cc1oncc1C(=O)NCc1cc(=O)n2c(n1)CN(CC(C)C)CCC2`, the INHIBITION was 38.3%.
On to `CN(Cc1cccnc1)[C@@H]1CN(C(=O)NC2CC2)[C@@H]2CCCO[C@H]12`, for which the INHIBITION was 32.2%.
Turning to `CCCc1nc(N2CCCCCC2)c2c(n1)c(C)nn2CC`, the INHIBITION amounted to 78.4%.
On to `Cc1cccc(OCC(=O)NS(=O)(=O)Cc2ccccc2)c1`, for which the INHIBITION is given as 22.9%.
On to `Cc1cccc(N2CCN(c3ccn4c(=O)[nH]nc4n3)CC2)c1C`, for which the INHIBITION was determined as 65.8%.
For the compound `O=C(CS(=O)(=O)Cc1csc(-c2ccc(F)cc2)n1)NCC1CC1`, the INHIBITION was 0.991%.
With `Cc1ccc2c(c1)C1(CCN(C(=O)C3CC3)CC1)CC2N1CCOCC1` (stereo not given) the figure was 10.7%.
For the compound `CC(C)n1cc(CN2CCCN(C(=O)c3cccn3C)CC2)cn1`, the INHIBITION came to 34.6%.
With `Cc1noc([C@@H]2C[C@H]3CN(C(=O)C4CCN(C)CC4)C[C@H]3O2)n1`, the INHIBITION came out at 28.7%.
Regarding `Cc1nc(C)c(C(=O)NCCNc2ncccc2C#N)s1`, the INHIBITION is listed as 13.3%.
With `Cc1cc(Br)oc1C(=O)N1CCCN(CC(N)=O)CC1` the figure was 30.3%.
`COc1cc(C(=O)N(Cc2cnn(C)c2)C(C)C)ccc1C`: the INHIBITION was 14.1%.
With `CN(C)CCOCC1CN(Cc2cccc(F)c2)Cc2nccn2C1` (stereo not given) the figure was 86.7%; with `CN(C)C(=O)CNC(=O)c1cc2ccccc2nc1N1CCCC1`, 42.3%.
With `CC1COCCN1C(=O)Cc1cc(Cl)c2c(c1)OCCCO2` (stereo not given) the figure was 0.348%; with `Cc1cnc(C(=O)N2CCCC(n3cncn3)C2)cn1` (stereo not given), 41.5%; with `Cn1cc(CN2CCn3c(CNC(=O)c4cccn4C)cnc3C2)cn1`, 2.01%.
Take `CC(C)(O)CN1CCN(C(=O)c2cccn2Cc2ccncc2)CC1`: the INHIBITION is 19.2%.
For `NCC(=O)N1CCC(c2ccnc(Nc3cc(C(F)(F)F)ccn3)n2)C1` (stereo not given) the value was 19.3%.
On to `Cc1cncc(C2CCN(Cc3ccncc3)CC2)n1`, for which the INHIBITION was 23.3545%.
With `CC(=O)N1CCC2(CCN(C(=O)c3ccc(Cl)c(C(F)(F)F)c3)CC2)C1` the figure was 51.2%.
For `CCOCCC(=O)N1CCCC(c2ncc[nH]2)C1` (stereo not given) the value was 48.1%.
For `COc1cc(CNC(c2ccccc2)c2nccn2C)cc(OC)c1` (stereo not given) the value was -76.15%.
For `Cn1cc(C(=O)N2CC[C@@H]3[C@@H]2CCN3Cc2cccc(F)c2)cn1`, the INHIBITION is reported as 43.2%.
With `COCC(=O)N1CCN(c2ccc(C(=O)OC)cc2)CC1C` (stereo not given) the figure was -31.4%; with `CN(C)CCN1CCC2(CCCN(C(=O)C3CCC3)C2)CC1`, 33%; with `COCCC(=O)N1CCC2(CN(Cc3cccc(F)c3)C2)C1`, 4.27%.
With `Cc1nc(N2CCOCC2)nc2c1CCN(c1nccs1)CC2` the figure was 37.8%; with `CCn1ncc2c1CCCC2NCc1cc(OC)cc(OC)c1` (stereo not given), 37.9%.
With `CC1CCN(c2cc(CCC3CCCN3)ncn2)CC1` (stereo not given) the figure was 34%; with `CCNc1ncc(CN2C[C@H](C3CC3)[C@@H](N)C2)cn1`, 23.9%; with `Cc1ccc(N2CCCC(NCC(=O)Nc3cc(C)nn3C)C2)nn1` (stereo not given), 21%.
For the compound `O=C1NCCN(C(=O)c2cn3ccsc3n2)C1c1cccc(F)c1` (stereo not given), the INHIBITION was 43.6%.
`Cc1nc(CN(C)C2CCN(CCc3cccs3)C2)no1` (stereo not given): the INHIBITION was 39.2%.
With `CCC(CC)c1cc(CNC(=O)N2CCCC(C(=O)NC)C2)on1` (stereo not given) the figure was 64.6%.
For `O=C(NCCCF)N1CCC(n2ccc(C(F)(F)F)n2)CC1` the value was 36.3%.
In the case of `COc1cccc(CNC(=O)c2ccccc2-n2cc(CN)cn2)c1`, the INHIBITION was 5.11%.
Consider `Cn1nccc1-c1nnn2c1COCC(CNC1CCOCC1)C2` (stereo not given), for which the INHIBITION was determined as 45.7%.
With `Cc1ncoc1C(=O)N1CCOC(CCCC(C)C)C1` (stereo not given), the INHIBITION is recorded as -7.81%.
Turning to `CCc1nc2c(c(NC3CC3)n1)CCN(C(=O)N1CCN(C)CC1)CC2`, the INHIBITION is on record as 7.65%.
For `Cc1nccn1C1CCCN(C(=O)CCOCC(F)(F)F)C1` (stereo not given) the value was 1.15%.
As to `Cc1cccc(NC(=O)CN(C)C(=O)c2ccc(-n3cccc3)nc2)n1`, the INHIBITION was determined as 8.08%.
As for `COc1cccc(-n2cc(-c3ccnc(NC(CO)C(C)C)n3)cn2)c1` (stereo not given), the INHIBITION turned out to be -40.6%.
For `Cc1cc2ccccc2n1CC(=O)Nc1ccnn1CC1CCOC1` (stereo not given) the value was 40.7%.
For `NCCC(=O)N1CCC2(CC1)CN(C(=O)Cc1cccc(Cl)c1)CCO2`, the INHIBITION is -4.76%.
Take `CCOCC1CN(CCOCc2ccccc2)Cc2c1cnn2C` (stereo not given): the INHIBITION is -14.3%.
For `CC(C)NC(=O)[C@@H]1C[C@@H]2CCN(Cc3ccoc3)C[C@H]2O1` the value was 53.9%; for `CS(=O)(=O)CCCSCc1cc(F)cc(Br)c1`, 31.2%; for `CN(C(=O)CC1=CCCCC1)C1CCCN(C2Cc3ccccc3C2)C1` (stereo not given), 28.3%.
For `CCOCCCn1c(NC(=O)c2ccnc(C)n2)nc2ccccc21` the value was 25.4%; for `COCCOc1ccc(CNC2CCc3ncnn3C2)cc1OC` (stereo not given), 49.5%; for `COC(=O)C(C)(C)NC(=O)C1CC(=O)N(C)C1` (stereo not given), 35.1%.
`O=C(c1cccs1)N1CCc2nnc(COc3cncnc3)n2CC1`: the INHIBITION is recorded as 28.2%.
Regarding `c1ccc(-c2nc(CN3CCOC(Cn4cncn4)C3)cs2)cc1` (stereo not given), the INHIBITION amounted to 18.2%.
On to `COCc1nc(C(=O)N2CCCC2c2ccc(OC)cc2)cs1` (stereo not given), for which the INHIBITION was 46.2%.
As for `COc1cccc(OCc2cc(C(=O)NC[C@@H]3CCCN3)n[nH]2)c1`, the INHIBITION was determined as 14.9%.
For `CCSc1ccccc1C(=O)NCC1CCN(Cc2ccsc2)CC1`, the INHIBITION was 13.6%.
For `CCc1cnc(C)nc1NCCC(=O)N1CCC(C)CC1` the value was -21.1%.
In the case of `Cc1csc(CN2CCC[C@]3(C[C@@H](OCC4CC4)CO3)C2)n1`, the INHIBITION is listed as 35.6%.
On to `CCN(CCSc1ccccc1)C(=O)c1cn(C2CCC(N)CC2)nn1` (stereo not given), for which the INHIBITION was -56.6%.
For `CC1CCCN(c2ccc(C(N)=O)cc2NC(=O)CC2=CCNCC2)C1` (stereo not given) the value was 56.3%; for `CCCN1CCC2(CC1)COc1ccccc1S(=O)(=O)N(CC1CC1)C2`, -17.1%.
With `CC(C)NC(=O)C1CN(C(=O)Cc2ccccc2)CC12CCOCC2` (stereo not given) the figure was 53.4%.
`CC(=O)N[C@@H]1CN(C2CCN(c3cccc(Cl)c3)CC2)C[C@H]1C(C)C`: the INHIBITION came out at 30.8%.
Consider `Cc1ncc(CO)c(CN2CCCC2c2nc3c(C)cccc3[nH]2)c1O` (stereo not given), for which the INHIBITION was -125%.
Take `COc1cc(NC(=O)N(C)C(C2CC2)C2CC2)ncn1`: the INHIBITION stood at 88.4%.
For `CN(C)S(=O)(=O)c1csc(C(=O)N2CCSCC2)c1`, the INHIBITION is given as 65.6%.
Take `CCO[C@H]1CN(CC2CCOCC2)[C@@H]2CCCO[C@H]12`: the INHIBITION is recorded as 38.5%.
For `CCc1csc(C2CCCN(C(=O)c3cc(C4CC4)[nH]n3)C2)n1` (stereo not given), the INHIBITION is 27.8%.
For `O=S(=O)(C1CC1)N1CCc2ncnc(-c3ccncc3)c2CC1` the value was 12.1%.
Turning to `c1cnc2[nH]c(C3CCCNC3)c(CN3CCCOCC3)c2c1` (stereo not given), the INHIBITION is given as -15.3%.
With `CCc1cc(N(C)Cc2[nH]nc3c2CCC3)nc(N2CCOCC2)n1` the figure was 51.1%; with `CN(C)C(=O)CNC(=O)c1cc2c(s1)CCN2S(C)(=O)=O`, 26.3%; with `CCc1nn(C)c2[nH]nc(NC(=O)c3ccccc3COC)c12`, 33.7%.
For `CCc1csc(CNC(=O)C(CC)n2cccn2)n1` (stereo not given) the value was 19.8%; for `Cc1nnc(NC(=O)NCc2ccc(N3CCC(C)CC3)nc2)s1`, 33.3%; for `CC(C)(C)c1nnc(CN(Cc2cccs2)CC2CCCO2)o1` (stereo not given), 44%.
For `CC(SCCS(C)(=O)=O)c1nc(Cc2ccc(F)cc2)no1` (stereo not given), the INHIBITION is given as 12.4%.
With `COc1ncccc1-c1cc(C(=O)NC2CC2)ccn1` the figure was -68.7%.
With `CCn1nc2c(cc1=O)CN(Cc1nc(-c3cccs3)no1)CC2` the figure was 60.5%; with `COCCNC(=O)[C@H]1C[C@@H]2CCN(c3nncs3)C[C@H]2O1`, 18.5%; with `CCOc1ccc(C(=O)Nc2ccn(CC)n2)cc1`, -125%.
For `COc1cccc(C(C(=O)O)N2CCCN(c3ccnc(C)c3)CC2)c1` (stereo not given), the INHIBITION came out at 27.6%.
For `CC(C)SCc1cccc(NC(=O)NCCc2nnc[nH]2)c1` the value was 56.3%; for `Cc1nn(-c2ccccc2Cl)c(C)c1CCC(=O)O`, 15.4%; for `CCn1cc(C(=O)NCc2ccc3c(c2)OCO3)c(C)n1`, 3.52%.
For `CN(Cc1cccc(OCCO)c1)Cc1cccc2ncccc12`, the INHIBITION is given as 76.6%.
Consider `Cc1ccccc1CN1CC[C@H](c2nnc(-c3cncn3C)o2)C1`, for which the INHIBITION was 5.96%.
On to `c1cc(C2CC2)n2cnc(C3CN(Cc4ccncc4)CCO3)c2c1` (stereo not given), for which the INHIBITION is given as 51.2%.
For `Cc1ccccc1C(C)N(C)Cc1nc2c(cnn2C)c(=O)[nH]1` (stereo not given), the INHIBITION was 26.45%.
For `Nc1cc(-c2c[nH]nc2C2CCCN2CCCc2ccccc2)ccn1` (stereo not given) the value was 17.8%.
